From PubChem BioAssay (NCATS)
Results filed as inconclusive are left out. Activity calls are given as the source filed them. Calls follow the shape of the dose curve; as a rule, active = well fitted cell-killing curve with a large enough effect; inconclusive = small, poorly fitted or top-dose-only effect; inactive = flat fitted curve, though single readings scatter.

Assays:
[1] = Cell Viability - LYMP2-008 (AID 980); also: nearly all actives have a fitted effect of over 60% in size
How it was run: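 Luminescent ATP read-out (CellTiter-Glo, 30 min RT) after 24 hr compound exposure at 37 C of human lymphoblastoid cells in complete medium. Decrease in ATP taken as cytotoxicity; AC50 derived by standard Hill fit of qHTS concentration-response data.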

[2] = Cell Viability - LYMP2-010 (AID 981);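 also: cells exposed to compound for 24 hours at 37 °C; nearly all actives have a fitted effect of over 55% in size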
How it was run: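 qHTS cytotoxicity, 1536-well: 2500 cells/well, 5 hr settle, 24 hr compound at 37 C, CellTiter-Glo 30 min RT, luminescence read. Decrease in ATP = toxicity; AC50 via standard Hill equation. Positive control tetraoctylammonium bromide.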

[3] = Cell Viability - LYMP2-012 (AID 982);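 also: cellular ATP by luciferase luminescence where a drop means cytotoxicity; cells exposed to compound for one day before reading; nearly all actives have a fitted effect of over 55% in size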
[4] = Cell Viability - LYMP2-014 (AID 983); also: nearly all actives have a fitted effect of over 50% in size
How it was run: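 2500 cells/well, 5 hr 37 C; cpd 24 hr 37 C, complete medium; CellTiter-Glo 30 min RT, luminescence; ATP loss = toxicity; AC50 via Hill eqn; tetraoctylammonium bromide positive control.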

[5] = Cell Viability - LYMP2-016 (AID 984);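 also: cells exposed to compound for 24 hours at 37 °C; nearly all actives have a fitted effect of over 55% in size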
How it was run: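 Human lymphoblastoid LYMP2-016 cells, 2500 per well, treated with compounds for 24 h at 37 C. Viability read as intracellular ATP by CellTiter-Glo luminescence after 30 min at room temperature; AC50 from Hill fits of concentration-response.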

[6] = Cell Viability - LYMP2-018 (AID 985); also: nearly all actives have a fitted effect of over 50% in size
How it was run: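 2500 cells/well; 5 hr 37 C; cmpd 24 hr 37 C, complete medium; CellTiter-Glo 30 min RT; luminescence. Tetraoctylammonium bromide positive control. AC50 via Hill fit.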

[7] = Cell Viability - LYMP2-020 (AID 986); also: nearly all actives have a fitted effect of over 55% in size
How it was run: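 qHTS, 2500 cells/well; 5 hr then 24 hr compound exposure, 37 C; CellTiter-Glo luminescence after 30 min RT; ATP decrease taken as cytotoxicity; AC50 via Hill equation; tetraoctylammonium bromide positive control.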

[8] = Cell Viability - LYMP2-022 (AID 987); also: nearly all actives have a fitted effect of over 55% in size
How it was run: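 Luminescent ATP read-out (CellTiter-Glo, 30 min, RT) after 24 hr, 37 C compound exposure of 2500 human lymphoblastoid cells/well in complete medium. Cytotoxicity taken as concentration-dependent ATP loss; AC50 from standard Hill equation.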

[9] = Cell Viability - LYMP2-024 (AID 988); also: nearly all actives have a fitted effect of over 60% in size
How it was run: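 ATP-based luminescence (CellTiter-Glo, 30 min RT) after 24 h compound exposure at 37 C of 2500 lymphoblastoid cells/well; decrease in ATP taken as cytotoxicity. qHTS concentration-response fitted to standard Hill equation for AC50.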

[10] = Cell Viability - LYMP2-026 (AID 989); also: nearly all actives have a fitted effect of over 50% in size
How it was run: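 qHTS cytotoxicity: 2500 cells/well, 5 hr 37 C, compound 24 hr 37 C, CellTiter-Glo 30 min RT, luminescence. Tetraoctylammonium bromide positive control. AC50 via standard Hill fit.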

Measured: Potency
Potency is read from the fitted curve at half-maximal effect.

c1cc(OCC2CO2)cc(OCC2CO2)c1 (stereo not given)
active: [1] 39.8 µM | [2] 31.6 µM | [3] 31.6 µM | [4] 39.8 µM | [5] 25.1 µM | [6] 31.6 µM | [7] 39.8 µM | [8] 31.6 µM | [9] 39.8 µM | [10] 39.8 µM
